Data as given in PubChem BioAssay (NCATS).
Values joined by “and” are separate entries in the source; they are usually repeats but may differ in a detail not shown here. Identical values can stand only once. Records with an inconclusive call do not appear. Entries that show only a call come without a potency. Some compounds were tested as several samples or in several runs, with calls that do not always agree. Active and inactive are the calls of the source. Calls follow the shape of the dose curve; as a rule, active = well fitted curve in the direction sought with a large enough effect; inconclusive = small, poorly fitted or top-dose-only effect, or another doubt; inactive = no such curve, though single readings can be large; an effect the other way counts as inactive or inconclusive.

How the values were obtained:
[1] = biological target: Glutathione peroxidase 1 (Homo sapiens) (UniProt P07203); experiment: Primary qHTS Assay for Inhibitors of Recombinant Selenoprotein Glutathione Peroxidase 1 (GPX1) (AID 1845191); also: nearly all actives have a fitted effect of over 65% in size
Sequence of Glutathione peroxidase 1 (Homo sapiens) (P07203 whole entry, looked up): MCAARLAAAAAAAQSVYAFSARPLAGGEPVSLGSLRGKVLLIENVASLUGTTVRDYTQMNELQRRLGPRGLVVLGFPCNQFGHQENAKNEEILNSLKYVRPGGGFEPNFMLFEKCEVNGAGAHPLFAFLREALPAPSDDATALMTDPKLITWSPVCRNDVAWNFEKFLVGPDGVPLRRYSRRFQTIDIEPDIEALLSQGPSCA
Procedure, shortened: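 GR-coupled readout: NADPH consumption tracked by fluorescence, ex 340/em 450 nm, at t=0 and after 15 min at RT. Final mix 10 nM GPX1, 1 mM GSH, 0.5 mM CHP, 0.5 mM NADPH, 100 nM GR, 0.01% BSA, following 30 min enzyme–compound preincubation.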

[2] = biological target: Phospholipid hydroperoxide glutathione peroxidase GPX4 (Homo sapiens) (UniProt P36969); experiment: Primary qHTS Assay for Inhibitors of Recombinant Selenoprotein Glutathione Peroxidase 4 (GPX4) (AID 1845192); also: nearly all actives have a fitted effect of over 65% in size; also: potency is read from the fitted curve at half-maximal effect
Sequence of Phospholipid hydroperoxide glutathione peroxidase GPX4 (Homo sapiens) (P36969 whole entry, looked up): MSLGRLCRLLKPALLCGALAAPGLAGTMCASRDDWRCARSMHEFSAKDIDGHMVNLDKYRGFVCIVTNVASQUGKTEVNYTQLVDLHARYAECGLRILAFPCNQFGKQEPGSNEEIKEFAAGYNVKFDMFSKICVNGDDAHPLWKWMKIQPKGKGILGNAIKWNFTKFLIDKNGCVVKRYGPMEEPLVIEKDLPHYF
Procedure, shortened: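 Steps: GPX4 plus compound, 30 min RT; add GR/GSH/NADPH master mix; start with cumene hydroperoxide; read 340/450 nm fluorescence at 0 and 15 min. Finals were 200 nM GPX4, 1 mM GSH, 0.5 mM CHP, 0.5 mM NADPH, 100 nM GR.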

[3] = biological target: Luciferin 4-monooxygenase (Photinus pyralis) (UniProt P08659); experiment: Primary firefly luciferase (FLuc) qHTS assay for identification of artifact compounds. (AID 1845220); also: nearly all actives have a fitted effect of over 60% in size
Procedure, shortened: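 Enzymatic FLuc inhibition assay: compounds pre-exposed to luciferin/ATP (10 uM each) for 15 min, then purified P. pyralis enzyme at 10 nM added. Read-out: luminescence at 5 min.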

[4] = Primary fluorescence-based thiol-reactive (MSTI) qHTS assay for identification of artifact compounds. (AID 1845221); also: nearly all actives have a fitted effect of over 65% in size; also: potency is read from the fitted curve at half-maximal effect
Procedure, shortened: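 Curve-fitted percent inhibition (4-parameter Hill) derived from fluorescence, Ex 525/Em 598 nm, scaled with Acetyl-MSTI and MSTI; 1 h incubation at room temperature.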

[5] = system: Nanoluciferase (engineered Oplophorus gracilirostris luciferase); experiment: Primary Nanoluciferase (NLuc) qHTS assay for identification of artifact compounds. (AID 1845222);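 also: NLuc secreted into diluted conditioned medium of S16 cells; series mostly up to about 54 µM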
Procedure, shortened: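 S16 cell supernatant NLuc, 1:55; cpds qHTS; 15 min RT dark; Nano-Glo substrate 1:100, 5 min; luminescence; Hill fit of % inhibition.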

Row | Structure (SMILES) | Potency [1] | Potency [2] | Potency [3] | Potency [4] | Potency [5]
1 | O=C(NC[C@H](O)CN1CCc2ccccc2C1)c1ccnc(NC2CCC2)c1 | inactive | inactive | inactive | inactive | inactive
2 | CC(=O)c1c(C)cc2cccc(O)c2c1O[C@@H]1O[C@H](CO)[C@@H](O)[C@H](O)[C@H]1O | inactive | inactive | inactive | 5.21 µM (active) | inactive
3 | COc1cc(CN(CCN)C(=O)c2cccs2)ccc1OCc1ccccc1 | inactive | inactive | inactive | inactive | inactive
4 | CCO[C@H]1CN(C2CCC(O)(c3ccc4c(c3)OCO4)CC2)C[C@@H]1NC(=O)CNC(=O)c1cccc(C(F)(F)F)c1 (stereo not given in full) | inactive | inactive | inactive | inactive | inactive
5 | O=C(NCC1CCN(Cc2cccc(Cl)c2)CC1)[C@@H]1CCCN(c2ncnc3c2nc2n3CCCC2)C1 | inactive | inactive | inactive | inactive | inactive
6 | Nc1ncnc2c1c(-c1ccc(Oc3ccccc3)cc1)nn2[C@@H]1CCCNC1 | inactive | inactive | inactive | inactive | inactive
7 | COc1ccc2nccc(C(=O)CC[C@@H]3CCN(CC#Cc4cc(F)cc(F)c4F)C[C@@H]3C(=O)O)c2c1 | inactive | inactive | inactive | inactive | inactive
8 | CCC[C@@]1(CCc2ccccc2)CC(O)=C([C@H](CC)c2cccc(NS(=O)(=O)c3ccc(C(F)(F)F)cn3)c2)C(=O)O1 | inactive | inactive and 6.31 µM (active) | inactive | inactive | inactive
9 | Cc1c[nH]c2ncnc(N3CCC(CN)(C(=O)Nc4cccc(OC(=O)N(C)C)c4)CC3)c12 | inactive | inactive | inactive | inactive | inactive
10 | COc1cc(C(N)=O)nc(-c2ccccn2)c1O | inactive | inactive | inactive | 23.8 µM (active) | inactive
11 | COc1ccc2nc(-c3cc(OC)c(OC)c(OC)c3)cc(C(=O)NCC(=O)Nc3ccc(C(C)=O)cc3)c2c1 | inactive | inactive | inactive | inactive | inactive
12 | CCNC(=O)c1noc(-c2cc(Cl)c(O)cc2O)c1-c1ccc(OC)cc1 | inactive | inactive | inactive | inactive | inactive
13 | COc1cc(O)c2c(c1)/C=C/C[C@H](O)[C@H](O)C(=O)/C=C\C[C@H](C)OC2=O | inactive | inactive | inactive | inactive | inactive
14 | O=C(C1CCCCC1)N(CCN1CCN(c2ccccc2O)CC1)c1ccccn1 | inactive | inactive | inactive | inactive | inactive
15 | CCNC1(C(N)=O)CN(c2nc(C)nc3c(-c4ccc(Cl)cc4)c(-c4ccccc4Cl)nn23)C1 | inactive | inactive | inactive | inactive | inactive
16 | O=S(=O)(c1ccccc1)N(CC(F)(F)F)c1ccc(C(O)(C(F)(F)F)C(F)(F)F)cc1 | inactive | inactive | inactive | inactive | inactive
17 | O=C(NCc1ccccc1)c1ccc2c(=O)n(-c3cccc(C(F)(F)F)c3)c(=S)[nH]c2c1 | inactive | inactive | inactive | inactive | inactive
18 | COc1ccc(CCc2nc3cc(-c4c(C)noc4C)ccc3n2CC(C)N2CCOCC2)cc1Cl (stereo not given) | inactive | inactive | inactive | inactive | inactive
19 | CCCOc1ccc(CCc2nc3cc(-c4c(C)noc4C)ccc3n2CCN2CCOCC2)cc1 | inactive | inactive | inactive | inactive | inactive
20 | COc1cccc(-c2cc(F)ccc2C2Cc3nc(N)nc(C)c3C(=O)N2)n1 (stereo not given) | inactive | inactive | inactive | inactive | inactive
21 | Cc1cc(NC(=O)NCCN2CCC(O)(Cc3ccccc3)CC2)c2ccccc2n1 | inactive | inactive | inactive | inactive | inactive
